The text below walks through data of the supplement of paper PMC9177965.

Where “and” joins values, the source holds several entries; their conditions need not be identical. Equal entries are not always repeated.

The assay relates to HT29 RNF43 G659fs (RNF43 659mut, CRISPR-edited). Nature of the assay: cell viability activity relative to DMSO (negative = inhibition); higher = more viable cells (less growth inhibition). The note with it: 5 µM; 96 h. On the procedure: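 Broad Repurposing Library primary screen at a single dose of 5 uM. HT29 sg-Ctrl and HT29 RNF43 G659fs CRISPR-edited isogenic cells were seeded at 2500 cells/well in 384-well plates in duplicate and treated for 96 h. Viability was read by CellTiter-Glo and reported as % activity relative to DMSO, with MG132 as the positive control (negative = growth inhibition).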
For the molecule `CCNC(=O)C#Cc1ccc2c(C(=Nc3ccc(CN(C)C)cc3)c3ccccc3)c(O)[nH]c2c1`, the cell viability activity was -98.3%. To `NCCCCNCCCN` belongs -26.8%; to `Nc1nccc2c1ncn2[C@@H]1C=C(CO)[C@@H](O)[C@H]1O`, -41.6%. With `Clc1ccc(CSC(Cn2ccnc2)c2ccc(Cl)cc2Cl)cc1` (stereo not given) the figure was -38.7%; with `COc1cc2nc(N3CCC(N4CCCCC4)CC3)nc(NC3CCCCCC3)c2cc1OC`, -93.5%. With `Nc1ccc2cc3ccc(N)cc3nc2c1` the figure was -64.5%; with `S=c1[nH]cnc2nc[nH]c12`, -51.6%; with `CC(C)(C)c1ccc(-c2nc3ccccc3[nH]2)cc1`, -58.2%. Consider `CC(C)(C)CC(C)(C)c1ccc(OCCOCC[N+](C)(C)Cc2ccccc2)cc1`, for which the cell viability activity was -98.5%. Regarding `Cc1cc(I)ccc1Nc1c(C(=O)NOCC2CC2)cc(F)c(F)c1F`, the cell viability activity was -65.5%.

Regarding `Cc1c(C2CCN(CCc3ccccc3)CC2)noc1-c1ccc(Cl)cc1`, the cell viability activity was -38%.

Turning to `CCCCCCCCCCCC[N+](C)(C)CCOc1ccccc1`, the cell viability activity was -84.4%.

Turning to `Nc1ccccc1NC(=O)c1ccc(CNc2nccc(-c3cccnc3)n2)cc1`, the cell viability activity was -87.7%.

Turning to `OCCN1CCN(CCCN2c3ccccc3Sc3ccc(Cl)cc32)CC1`, the cell viability activity was -53.2%. With `O=C(c1ccc(F)c(F)c1Nc1ccc(I)cc1F)N1CC(O)([C@@H]2CCCCN2)C1` the figure was -86.8%; with `COC(=O)c1ccccc1-c1c2ccc(=N)cc-2oc2cc(N)ccc12`, -44.3%; with `Cc1ccc(C(=O)N(CCCN)[C@@H](c2oc3cc(Cl)ccc3c(=O)c2Cc2ccccc2)C(C)C)cc1`, -63.6%.

Consider `CC(=O)[C@]1(O)Cc2c(O)c3c(c(O)c2[C@@H](O[C@H]2C[C@H](N)[C@H](O)[C@H](C)O2)C1)C(=O)c1ccccc1C3=O`, for which the cell viability activity was -97.8% and -97.3%. Consider `O=C1NC(=O)[C@@H](c2cn3c4c(cccc24)CCC3)[C@@H]1c1c[nH]c2ccccc12`, for which the cell viability activity is -50.8%.

Consider `N#Cc1ccc(COC[C@H]2O[C@@H](n3c(NCc4ccc(Cl)c(Cl)c4)nc4c(N)ncnc43)[C@H](O)[C@@H]2O)cc1`, for which the cell viability activity is -24.9%. `Cc1ncc(NC(=O)c2ccc(CN3CCN(C)CC3)c(C(F)(F)F)c2)cc1Nc1nccc(-c2cccnc2)n1`: the cell viability activity is -33.9%. For `O=C(O)c1ccccc1-c1c2cc(I)c(=O)c(I)c-2oc2c(I)c(O)c(I)cc12`, the cell viability activity is -23%. With `CC(C)c1cc(C(C)C)c(-c2csc(N(CCN(C)C)Cc3cccnc3)n2)c(C(C)C)c1` the figure was -24%; with `Clc1ccc(NN=C(c2ccccc2)c2ccccn2)nc1`, -70.7%.

For `COC(=O)C[C@](O)(CCCC(C)(C)O)C(=O)O[C@@H]1C(OC)=C[C@]23CCCN2CCc2cc4c(cc2[C@H]13)OCO4`, the cell viability activity was -92.7%.

Consider `CCCSc1ccc2[nH]c(NC(=O)OC)nc2c1`, for which the cell viability activity was -63.8%. For the molecule `CCOc1cc2ncc(C#N)c(Nc3ccc(OCc4cccc(F)c4)c(Cl)c3)c2cc1NC(=O)/C=C/CN(C)C`, the cell viability activity is -30.8%. As to `O=c1[nH]c(=O)n([C@H]2C[C@H](O)[C@@H](CO)O2)cc1F`, the cell viability activity was -58.1% and -58.2%.

With `C[C@]12CC[C@@H]3c4ccc(O)cc4C[C@@H](CCCCCCCCC[S+]([O-])CCCC(F)(F)C(F)(F)F)[C@H]3[C@@H]1CC[C@@H]2O` (stereo not given in full), the cell viability activity was -38.7%. On to `CCc1c(O)cc(O)c(C(=O)c2ccc(OCCN3CCOCC3)c(OC)c2)c1CC(=O)N(CCOC)CCOC`, for which the cell viability activity was -93%. With `COc1cccc(Nc2ncnn3ccc(CN4CC[C@@H](N)[C@H](O)C4)c23)c1` the figure was -24%; with `CC(C)/N=c1\cc2n(-c3ccc(Cl)cc3)c3ccccc3nc-2cc1Nc1ccc(Cl)cc1`, -75.3%. With `CCCCC/N=c1\ccn(Cc2ccccc2)c2ccccc12` the figure was -62.5%. With `COc1cc2c(cc1-c1c(C)noc1C)ncc1[nH]c(=O)n([C@H](C)c3ccccn3)c12` the figure was -60.5%; with `Cc1cc(C2CCCCC2)n(O)c(=O)c1`, -85.1%. As for `NS(=O)(=O)OC[C@@H]1C[C@@H](n2ccc3c(N[C@H]4CCc5ccccc54)ncnc32)C[C@@H]1O`, the cell viability activity was -78%.

For `COc1ccccc1S(=O)(=O)Nc1ccc2c(c1)CN(C)C(=O)N2`, the cell viability activity is -56.4%. With `CN1CCC[C@@H]1Cc1c[nH]c2ccc(CCS(=O)(=O)c3ccccc3)cc12`, the cell viability activity is -25.1%. With `Nc1ccc(F)cc1NC(=O)c1ccc(CNC(=O)/C=C/c2cccnc2)cc1` the figure was -39.6%; with `Cc1ccc2c(Br)cc(Br)c(OC(=O)c3ccccc3)c2n1`, -27.6%.
